# PubChem BioAssay
# Where “and” joins values, the source holds several entries; their conditions need not be identical. Identical values can stand only once. Calls of active or inactive are those of the source. Unless noted, no rule for the calls is given here.
# Experiments:
# [1] = test system: XIP peptide (Xip251-270) binding; assay: small-molecule binders of XIP peptide, primary screen, biochemical, small-molecule microarray, fluorescence 635/667 nm, 0.1 µg/mL protein (AID 1182); conditions: fluorescent protein binding, 635 nm, higher = more signal, called active from +8 up or from −8 down
# XIP peptide (Xip251-270) = assay: small-molecule binders of XIP peptide, primary screen, biochemical, small-molecule microarray, fluorescence 635/667 nm, 0.5 µg/mL protein (AID 1183); conditions: small-molecule microarray binding, fluorescence 635 nm; higher = more signal
# [2] = Plasmodium falciparum growth inhibition, primary screen, strain 3D7, DAPI fluorescence, 100 nL (AID 1184);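 also: parasites grown inside human red blood cells in medium with human serum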; conditions: P. falciparum 3D7 growth, 3 d, higher = more signal
# [3] = target: Homeobox protein Hox-A13 (Mus musculus) (UniProt Q62424); assay: inhibitors of HoxA13-DNA binding, primary screen, biochemical, fluorescence polarization, labeled oligonucleotide (AID 1185); conditions: 15 min, higher = more signal, called active from +8 up or from −8 down
# Sequence of Homeobox protein Hox-A13 (Mus musculus) (Q62424 whole entry, looked up): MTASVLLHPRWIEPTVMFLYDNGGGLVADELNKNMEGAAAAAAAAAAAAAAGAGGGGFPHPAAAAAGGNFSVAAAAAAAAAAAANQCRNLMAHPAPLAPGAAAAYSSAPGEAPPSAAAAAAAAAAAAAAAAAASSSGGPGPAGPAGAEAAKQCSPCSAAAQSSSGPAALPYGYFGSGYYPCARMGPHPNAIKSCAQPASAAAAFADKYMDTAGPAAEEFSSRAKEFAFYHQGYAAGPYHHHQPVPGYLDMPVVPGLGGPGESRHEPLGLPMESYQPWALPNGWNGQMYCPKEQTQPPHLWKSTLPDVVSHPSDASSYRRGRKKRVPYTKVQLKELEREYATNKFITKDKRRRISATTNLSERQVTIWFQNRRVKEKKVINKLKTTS
# [4] = inhibitors of hydroxyurea-induced Chk1 phosphorylation, primary screen, imaging, HeLa, phospho-Chk1 antibody, percent positive cells (AID 1186); conditions: hydroxyurea-induced phospho-Chk1 immunofluorescence imaging, higher = more signal
# [5] = inhibitors of hydroxyurea-induced Chk1 phosphorylation, primary screen, imaging, HeLa, phospho-Chk1 nuclear intensity (AID 1187); conditions: hydroxyurea-induced phospho-Chk1 immunofluorescence imaging, higher = more signal
Compound,composite z-score [1],composite z-score (XIP peptide (Xip251-270)),z-score [2],z-score [3],z-score [4],z-score [5]
CC(C)=NO[C@@H](C)c1cc(-c2c(C)cc(C)cc2C)no1,-0.386 (inactive),0.303,-0.876,0.387 (inactive),–,–
CCCC[C@@H]1CN2[C@@H](CC[C@@H](C)[C@@H]2c2ccc(Br)cc2)C(=O)O1,0.177 (inactive) and 0.122 (inactive),0.712 and 0.647,0.524 and 0.888,-3.5 (inactive) and -2.53 (inactive),–,–
CC(C)CCN1CCc2nc(-c3ccccc3)c3c(c2C1)CO[C@@H](C)C3,0.105 (inactive),0.563,1.77,-3.47 (inactive),–,–
CCOC(=O)[C@H](CC(C)C)NC(=O)CCC1CC(OC(=O)NCc2cccc3ccccc23)CC2(CCCC(COC(=O)NCc3ccccc3)O2)O1 (some centres undefined),-0.17 (inactive),0.374,-1.8,-2.88 (inactive),–,–
C[C@@H]1CC[C@H]2C(=O)N3[C@@H](CC[C@@H](C)[C@@H]3c3ccc(-c4ccco4)cc3)C(=O)N2[C@H]1c1ccc(-c2ccco2)cc1,1.47 (inactive),0.827 and 0.789,0.376 and 0.75,-1.46 (inactive) and 0.517 (inactive),–,–
Cc1ccc(S(=O)(=O)N[C@@H]2COC(=O)CC=C[C@@H](C)[C@@H]3C=C[C@H](O)[C@@H](COC(=O)CC=C[C@H]2C)O3)cc1,0.061 (inactive) and -0.148 (inactive),-0.179 and 0.167,1.03 and -1.19,-1.86 (inactive) and -1.1 (inactive),–,–
O=C1[C@H]2[C@H]3[C@H](O)[C@H](O)CC(=NOCc4ccccc4)[C@H]3CC[C@H]2C(=O)N1Cc1ccccc1,-0.0784 (inactive),0.0748,-1.76,-1.09 (inactive),–,–
C#CCCCON=C1C[C@@H](O)[C@@H](O)[C@@H]2[C@@H]3C(=O)N(C4CCCCC4)C(=O)[C@@H]3CC[C@H]12,0.57 (inactive),0.545,1.43,0.504 (inactive),–,–
CCN1C(=O)[C@H]2[C@H]3[C@H](O)[C@H](O)CC(=NOC[C@@H](O)COCc4ccco4)[C@@H]3CC[C@H]2C1=O,-0.24 (inactive) and 1.01 (inactive),0.232 and 0.595,0.0479 and -0.919,-0.849 (inactive) and -2.85 (inactive),–,–
CC(=O)OC[C@H]1O[C@H](C#CC(C)(C)C)C=C[C@@H]1OC(C)=O,0.853 (inactive),0.575,1.32,-2.75 (inactive),–,–
COC(=O)C1=C(C)N(Cc2ccccc2)[C@]23O[C@](C(=O)OC)(C(=O)N2[C@@H]1c1ccccc1)[C@H]1CCCC(=O)[C@H]13,0.472 (inactive) and 0.134 (inactive),-0.0169 and 0.279,0.0733 and -0.727,-4.3 (inactive) and 0.514 (inactive),–,–
CO[C@@H]1COC(=O)CC=C[C@H](C)[C@@H](NS(=O)(=O)c2ccc(C)cc2)COC(=O)CC=C[C@@H]1C,1.11 (inactive) and 0.147 (inactive),0.77 and 0.481,0.707 and -0.283,-1.05 (inactive) and -2.69 (inactive),–,–
C=CCN(C(=O)C1N(c2ccc(CCO)cc2)C(=O)C2C(C(=O)O)C3C=CC21O3)c1ccc(OC)cc1 (centres undefined),0.777 (inactive) and -0.925 (inactive),0.936 and -0.824,-1.09 and -0.417,-1.87 (inactive) and -0.733 (inactive),-0.265 (inactive) and -0.271 (inactive),-0.268 (inactive) and -0.384 (inactive)
COc1ccc(COC(=O)NN=C2C[C@@H](O)[C@@H](O)[C@@H]3[C@@H]4C(=O)N(C(C)(C)C)C(=O)[C@@H]4CC[C@H]23)cc1,2.23 (inactive),0.801,0.189,0.471 (inactive),–,–
CCCCCN1CC=CC23O[C@@H]4C=CCCOC(=O)C4[C@H]2C(=O)N(C(C)CO)[C@@H]3C1=O (some centres undefined),0.79 (inactive) and 0.201 (inactive),0.675 and 0.445,-0.165 and -0.358,-5.44 (inactive) and -4.65 (inactive),-0.605 (inactive) and 0.667 (inactive),0.0018 (inactive) and 0.28 (inactive)
C=CCN(C(=O)C(c1cccs1)N(CCOCCO)C(=O)/C=C\C(=O)O)c1ccc(OC)cc1 (centres undefined),-0.0498 (inactive) and -0.363 (inactive),-0.371 and -1.72,-0.305 and 0.0058,1.69 (inactive) and 0.807 (inactive),-1.69 (inactive) and -0.75 (inactive),-0.197 (inactive) and -0.573 (inactive)
CCCNC(=O)OC[C@H]1O[C@H](CCON=C(C)CCC(=O)OC[C@H]2O[C@H](C#Cc3ccccc3)C=C[C@@H]2Oc2ccc(C)cc2)C=C[C@@H]1Oc1ccc(OC)cc1,-0.238 (inactive),-0.439,-2.1,-0.983 (inactive),–,–
